HSF1 inhib: HSF1 inhibition | AID 2098 | hit rate 0.77% among 300,000 | activity change, negative = inhibition, % at 7.5 µM (by protocol) | NIH3T3-HGL HSE-luciferase, MG132-induced, luminescence 8 h; stronger effect = lower value;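 active means more than half of replicate wells show activity change below -50%, luminescence cut by over half; inconclusive means some wells, but at most half, below -50%; inactive means no replicate well below -50%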;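 further: luciferase reports HSF-1 transcriptional activity via heat shock element; 0% = median of DMSO wells and -100% = zero luminescence signal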
MITF act: increases MITF-driven TRPM1 promoter luciferase signal; SK-MEL-5 TRPM1-promoter luciferase, 24 h; % of positive control, neutral wells = 0; activation, % at 12.5 µM; hit rate 0.75% among 300,000;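 active means mean activation of at least 80% with every replicate also reaching 80%; inconclusive means mean reaches 80% but some replicate falls short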;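 further: 0% = neutral control wells and 100% = parthenolide positive control wells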
HSF1 activator: increases HSF-1 driven luciferase reporter signal | NIH3T3-HGL HSF-1 luciferase reporter, MG132, 8 h; 100% = twice DMSO control signal | activation, % at 9 µM | AID 504408 | hit rate 1.7% among 300,000;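 active means mean replicate activation of at least 50% with a set share of replicates each reaching 50%; inconclusive means only one of those two conditions met; inactive means mean below 50% and too few replicates reaching it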;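 further: 0% = median of the neutral control wells and 100% = twice that signal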
esBAF inh: blocks esBAF chromatin remodeling in mouse ES cells | Bmi1-luciferase knock-in reporter, 24 h; 100% = twice the neutral-well signal | reporter increase, % at 12.5 µM | hit rate 2% among 350,000 | AID 602393; in the data active means activation above about 40%; inconclusive means no clear call, values can overlap the other calls;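 further: 0% = median of the plate's neutral control wells and 100% = double that signal; a rise in the Bmi1 reporter signal indicates esBAF inhibition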
Wnt act: activates Wnt/beta-catenin signaling in a reporter cell assay; activator, plate reader; activation, % at 9.35 µM; hit rate 1.2% among 300,000; AID 743398; in the data active means activation above about 30%, passing the limit was not always enough; inconclusive means no clear call, values can overlap the other calls;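 further: 0% = neutral control wells and 100% = positive control wells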
An asterisk follows results filed as active; ? = inconclusive; . = not tested or not shown. In the library only some 3.8% were active in any assay of this set; here they are far more common.

SMILES	HSF1 inhib	MITF act	HSF1 activator	esBAF inh	Wnt act
COc1ccc(C(=O)Nc2cc(C)c(NC(=O)c3ccccn3)cn2)cc1	6.9	66.7	14.6	?	19.3
CCOC(=O)c1[nH]c2ccc(OC)cc2c1NC(=O)c1ccccc1C(=O)O	14.6	12.6	28.5	.	12.6
CCC(=O)N/C(N)=N/c1nc2ccccc2o1	1.8	?	5.3	.	10.6
Cc1cn(CCC(=O)Nc2ccc(N3CCOCC3)cc2)c2ccccc12	14.1	81.4*	13.1	?	16.4
O=C(C[C@H]1C=C[C@@H](NC(=O)C2CC2)[C@@H](CO)O1)NCCCN1CCOCC1	.	.	.	-0.1	.
O=C(Nc1nc2ccccc2[nH]1)c1ccccc1OC(F)F	25.7	-1.6	60.3*	-2.1	22.3
C[C@H](CO)N1C[C@H](C)[C@@H](CN(C)C(=O)c2ccncc2)OCCCC[C@H](C)Oc2ccc(NS(=O)(=O)c3ccccc3)cc2C1=O	.	.	.	0.4	.
CC(C)NC(=O)N(C)C[C@H]1OCCCC[C@@H](C)Oc2ccc(NS(C)(=O)=O)cc2C(=O)N([C@@H](C)CO)C[C@H]1C	.	.	.	-3.4	.
C/C=C/c1cnc2c(c1)C(=O)N([C@H](C)CO)C[C@H](C)[C@@H](CN(C)S(=O)(=O)c1ccc(F)cc1)O2	.	.	.	0.1	.
COC(=O)c1ccc(CNCC(O)COc2ccc(-c3ccccc3)cc2)cc1 (stereo not given)	-5.0	16.1	6.7	2.8	-0.1
CC(C)(C)NC(=O)c1c(F)c(F)c(F)c(F)c1F	-72.0*	10.3	-78.5	.	.
C(=C\c1nc(-c2ccncc2)no1)/c1ccccc1	18.6	70.2	32.3	20.3	40.3*
N#C[C@H]1N[C@H](CO)[C@@H]1c1ccc(-c2ccccc2F)cc1	.	.	.	12.2	.
O=C(Nc1cccc(NC(=O)c2ccc([N+](=O)[O-])o2)c1)c1ccco1	66.3	-63.8	92.6*	-2.6	-9.4
CC1CCN(C(=O)CCCOc2cc(=O)n(C)c3ccccc23)CC1	36.9	9.7	74.9*	16.1	4.6
CCC1(c2ccc(Cl)cc2)NC(=S)N(c2ccccc2)N1 (stereo not given)	55.7	4.2	69.7*	10.9	-1.7
Cc1cc(F)ccc1NCc1cc2c(cc1[N+](=O)[O-])OCO2	16.7	4.0	52.5*	-4.8	4.2
S=C(Nc1ccc2[nH]ccc2c1)NC1CCCCC1	28.8	58.8	35.8	66.1*	28.5
CCOC(=O)c1[nH]c2ccc(F)cc2c1NC(=O)c1ccccc1C(=O)O	3.1	27.6	11.7	54.1*	17.9
Cn1c2ccccc2c(=O)c2ccc(NCc3ccc4c(c3)OCO4)cc21	.	20.2	.	44.3*	5.7
CC(C)CCNC(=O)C(=O)NC1CCCC1	17.4	38.2	19.7	13.7	-9.0
CC(=O)C[C@H]1c2cc(F)ccc2S(=O)(=O)N1c1ccc(N(C)C)cc1	-61.6*	16.1	-65.2	17.8	10.6
[O-]/[N+](=C/c1ccco1)c1ccccc1	3.9	25.7	2.4	13.8	6.7
COc1ccccc1N1CCN(/N=C/c2ccc(O)c(O)c2)CC1	3.4	.	13.3	.	21.3
CCCOC(=O)c1ccc(NC(=O)c2cnccn2)cc1	6.9	64.1	14.9	59.2*	.
SMILES	HSF1 inhib	MITF act	HSF1 activator	esBAF inh	Wnt act
CN(CC(=O)Nc1cccc(F)c1)C(=O)c1sc2ccccc2c1Cl	.	16.0	.	61.5*	-5.1
O=c1c2ccccc2sc2ccc(C#CC3(O)CCCCC3)cc12	-92.3*	-92.0	-93.5	-84.9	-22.8
COc1ccc(NC(=O)CNC(=O)Cc2ccccc2)cc1	4.2	-4.8	-10.0	0.1	0.3
C[C@@H]1CN([C@H](C)CO)C(=O)c2cc(NS(=O)(=O)c3ccc(Cl)cc3)ccc2O[C@@H](C)CCCCO[C@H]1CN(C)C(=O)C1CCCCC1	.	.	.	-5.8	.
COc1ccc(-c2csc(Nc3ncccc3C)n2)cc1	21.9	48.8	?	-8.5	.
Cc1cccc(NC(=O)c2cc(-c3cc(C)c(C)cc3O)n[nH]2)c1	-1.2	68.7	-9.9	70.1*	?
C[C@H]1CN([C@@H](C)CO)S(=O)(=O)c2ccc(C#CC3(O)CCCC3)cc2O[C@@H]1CN(C)C(=O)c1ccccc1	.	.	.	1.6	.
COc1ccc(-n2nc(C(=O)NCC(=O)N3CCN(c4ccccn4)CC3)c3ccccc3c2=O)cc1Cl	-9.2	29.2	4.2	.	2.5
C(=NOCCc1ccccc1)c1cccnc1	.	87.1*	.	51.5*	-0.2
